An excerpt weighted towards active compounds, which were near 3.4% of everything screened.
HSP90 inh = HSP90 inhibitors, primary screen, cell lysate, luminescence; Heat shock protein HSP 90 (rabbit reticulocyte lysate; luciferase refolding); Rabbit reticulocyte lysate, luciferase refolding luminescence, 3 h; 0.91% of 290,000 active; AID 1789, 2009; inhibition, % at 5.6 µM;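 active = inhibition above the screen-wide mean plus 3 SD, computed separately per campaign, cut at about 16% in these data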;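 note: inhibitors lower the luminescence because luciferase stays unfolded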
GAA850 FXN act = FXN promoter activators, primary screen, cell-based, luciferase luminescence, HEK293 lucGAA850. HEK293 lucGAA850 FXN promoter luciferase reporter, 24 h; percent of 10 µM SAHA response. activation, % at 6 µM. 0.56% of 360,000 active. AID 540364, 2011;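 active = activation above the average of all compounds screened plus 3 SD, cutoff fixed separately per campaign, cut at about 7.5% in these data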
SMARCA2 activ = SMARCA2 (BRM) function activators, primary screen, cell-based, luminescence, high throughput; 1% of 370,000 active; activation, % at 9.1 µM; AID 652017, 2013; MG213 cells, MMTV-luciferase reporter, dexamethasone, overnight; in the data active = activation above about 7.8%
PG9 Ab binder = binders of HIV-1 gp120 antibody PG9, primary screen, biochemical, TR-FRET; HIV-1 gp120 / PG9 antibody interaction; TR-FRET gp120-PG9 antibody binding; inhibition, % at 6.7 µM; 0.43% of 360,000 active; AID 624416, 2012; in the data active = inhibition above about 8.5%
AI-2 QS modul = Vibrio harveyi AI-2 quorum sensing modulators, primary screen, JMH597 strain, luminescence/OD600 ratio; Vibrio harveyi JMH597 AI-2 luminescence/OD600 ratio, 9 h; hits give low values; strain lacks LuxN and CqsS sensors; 0 = neutral-control median; activity change, % at 7.5 µM; 0.4% of 300,000 active; in the data active = activity change below about -75%, passing the limit was not always enough;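 note: luminescence divided by OD600 gain over 9 h not by final OD600 alone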
HSF1 inh = HSF1 inhibitors in luciferase reporter cells, primary screen, cell-based, NIH3T3, luminescence; AID 2098, 2009; 0.77% of 300,000 active; NIH3T3-HGL HSE-luciferase, MG132-induced, luminescence 8 h; hits give low values; activity change, negative = inhibition, % at 7.5 µM (by protocol);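 active = more than half of replicate wells show activity change below -50%, luminescence cut by over half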;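 note: luciferase reports HSF-1 transcriptional activity via heat shock element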
HSP90 inh confirm = HSP90 inhibitors, confirmation, cell lysate, luminescence; shares compounds with HSP90 inh; rabbit reticulocyte lysate, luciferase refolding luminescence, 3 h; inhibition, % at 5.9 µM; 64% of 2,300 active; in the data active = inhibition above about 18%
luciferase ctr = firefly luciferase inhibitors, HSP90 counter-screen, confirmation, artefact control for HSP90 inhibitor project, biochemical, luminescence, triplicate; shares compounds with HSP90 inh; purified native firefly luciferase; inhibition, % at 5.9 µM; 48% of 2,300 active;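 active = inhibition above the mean inhibition of all tested sample wells plus 3 SD, cut at about 10% in these data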
Target sequence (P08659 whole entry, looked up): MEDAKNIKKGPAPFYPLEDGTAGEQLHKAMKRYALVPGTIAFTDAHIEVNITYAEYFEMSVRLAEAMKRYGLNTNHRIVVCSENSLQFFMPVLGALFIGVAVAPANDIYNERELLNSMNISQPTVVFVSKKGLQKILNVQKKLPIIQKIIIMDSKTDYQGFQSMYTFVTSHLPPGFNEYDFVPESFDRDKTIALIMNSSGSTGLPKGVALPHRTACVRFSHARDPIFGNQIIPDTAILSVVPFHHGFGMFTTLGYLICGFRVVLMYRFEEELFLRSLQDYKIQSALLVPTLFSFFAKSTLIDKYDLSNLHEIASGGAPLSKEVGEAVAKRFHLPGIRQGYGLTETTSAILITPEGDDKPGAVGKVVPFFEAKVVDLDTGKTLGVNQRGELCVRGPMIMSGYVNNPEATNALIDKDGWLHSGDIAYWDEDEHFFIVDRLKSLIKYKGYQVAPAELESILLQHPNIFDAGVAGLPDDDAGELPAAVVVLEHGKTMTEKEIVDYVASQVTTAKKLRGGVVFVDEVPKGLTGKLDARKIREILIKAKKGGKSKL
Numbers stand for hits; i = inactive; nt = not tested or not shown.

SMILES	HSP90 inh	GAA850 FXN act	SMARCA2 activ	PG9 Ab binder	AI-2 QS modul	HSF1 inh	HSP90 inh confirm	luciferase ctr
COc1ccc(NC(=O)c2ccccn2)cc1	35	i	nt	nt	i	i	64	47
COc1ccccc1C(=O)NC(=S)Nc1ccccc1N1CCCC1	i	i	i	i	i	-58	nt	nt
COc1ccc(-c2cc(-c3nc4ccccn4c3NCc3ccccc3)ccc2OC)cc1	nt	i	i	i	nt	nt	nt	nt
COC(=O)c1cc2c(c3c4cc(F)ccc4n(S(=O)(=O)c4ccccc4)c13)C(=O)N(Cc1ccco1)C2	nt	nt	i	i	nt	nt	nt	nt
CC(C)c1ccc(NC(=O)c2csnn2)cc1	20	i	i	i	i	i	33	23
CCc1cc2c(nc1CC)CCCN2S(=O)(=O)c1ccc(C)cc1	nt	nt	i	i	nt	nt	nt	nt
Cc1ccc(N2CC(O)=C(c3nc4ccccc4c(=O)[nH]3)C2=N)cc1C	25.0	i	i	i	i	i	i	i
CCOC(=O)c1cc2c(=O)n3ccccc3nc2n(CCCOC)c1=NC(=O)C(C)(C)C	i	i	i	i	i	i	nt	nt
Cc1ccn2c(=O)nc(SCC(=O)c3ccc(Cl)cc3)nc2c1	nt	i	i	i	i	i	nt	nt
CCCCN(C)C(=O)CSc1nnc(-c2cc(OC)c(OC)c(OC)c2)o1	nt	nt	i	nt	nt	nt	nt	nt
CN(C)c1ccc(N=Nc2cccc(F)c2)cc1	39	i	i	i	i	i	47	41
CCOC(=O)c1c(C)[nH]c(C2=NNC(=NC3CC3)SC2)c1C	55	i	nt	nt	i	i	84	75
Cc1c(OCc2ccccc2)c(=O)ccn1Cc1ccccc1	19.5	i	i	i	i	i	i	i
COc1ccccc1CNC(=O)N1CCN(c2ccccc2)CC1	i	i	i	i	i	i	nt	nt
COc1ccc(CNC(=O)c2ccccc2NC(=O)C2=C(C)OCCS2)cc1	nt	i	i	i	nt	nt	nt	nt
CCOC(=O)NC1Cc2ccccc2C1Sc1ccccn1 (stereo unspecified)	44	i	i	i	i	i	i	i
Cc1ccc(S(=O)(=O)N(C)[C@H]2C[C@H]3c4[nH]c5c(-c6ccccc6)cccc5c4CCN3C(=O)[C@H]2[C@H](C)O)cc1	nt	nt	i	i	nt	nt	nt	nt
COc1ccc(NC(=O)c2cc(-c3ccccc3)on2)cc1OC	i	i	i	i	i	i	nt	nt
Cc1ccc(-c2c[n+](CC(=O)Nc3nc(-c4ccc(F)cc4)cs3)c3n2CCC3)cc1	26	i	i	i	i	i	19	i
CC(=O)CSc1nnc(-c2ccc3c(c2)OCO3)o1	17.9	i	i	i	i	i	37.1	i
CC1CCN(c2ccc(-c3cccs3)nn2)CC1	80.9	i	i	i	i	-67.1	90.1	84.4
Cc1oc(C(=O)O)cc1COc1ccc2c3c(c(=O)oc2c1)CCC3	19	i	i	i	i	i	i	i
CC1CCc2nc(NC(=O)c3ccco3)sc2C1 (stereo unspecified)	54	i	i	i	i	i	82	77
Clc1ccc(OCc2nc(-c3ccccn3)no2)c(Br)c1	i	i	i	i	i	i	nt	nt
Cc1nnc(N/N=C/c2cc([N+](=O)[O-])c(N3CCC(C)CC3)cc2N2CCC(C)CC2)n1N	76	i	i	i	i	i	i	i
C#CCN(C(=O)c1ccc(OC2CCN(Cc3ccccn3)CC2)cc1)C1CCCCC1	i	i	i	i	i	i	nt	nt

Screening results: PubChem, several laboratories
